Source: PubChem BioAssay
TGFb SMAD3 inh – blocks TGF-b signaling. HepG2 CAGA-GFP TGF-b/SMAD3 reporter, GFP fluorescence, 18 h; TGF-beta stimulated, 500 pg/mL final. Potency, µM (highest dose often 46.1 µM), for inactives: at the highest dose activity, negative = inhibition, most hits filed as inhibitors. 410,000 tested, 1.2% active. AID 588855; note: potency is the fitted concentration of half-maximal effect; % is set by controls: 0 for no effect and ±100 for the full control effect; nearly all actives have a fitted effect of over 65% in size
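HEPG2 CAGA-GFP, 1000 cells/well; 2 h settle, 37 C; cpd via pin tool; TGF-b 500 pg/mL final; 18 h, 37 C; GFP imaging ex488/em500-530; %Activity normalised to -TGF-b and +DMSO controls; CRC fit, curve class.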
HepG2 viability – counter-screen for TGF-b inhibitors: cytotoxicity in HepG2 cells. Potency, µM (series often up to 46.1 µM), without a hit: top-dose activity change, negative = cytotoxicity, hits mostly cytotoxic. 410,000 tested, 0.76% active. HepG2 CAGA-GFP viability, ATP luminescence, 18 h. AID 588856; note: potency is the fitted concentration of half-maximal effect
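HepG2 CAGA-GFP cells (1000/well, DMEM with 1% FBS) received compound, then TGF-beta at 500 pg/mL final, and were incubated 18 hours at 37 degrees C. Viability was read by CellTiter-Glo luminescence. Media-only wells were set as complete cell-killing and DMSO as no toxicity.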
TDP1 cell noCPT – qHTS for Inhibitors of human tyrosyl-DNA phosphodiesterase 1 (TDP1): qHTS in cells in absence of CPT. DT40 Tdp1-/- hTDP1 cells, no CPT, ATP luminescence, 48 h. 420,000 tested, 15% active. Potency, µM (doses to about 46.2 µM), for the others: at the top dose activity change, negative = growth inhibition, actives largely listed as inhibitors; note: potency is the fitted concentration of half-maximal effect; % is set by controls: 0 for no effect and ±100 for the full control effect; nearly all actives have a fitted effect of over 55% in size
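Cells were dispensed at 400 per well, compounds added by pin tool, plates incubated ≥48 hr at 37 °C, then CellTiter-Glo added for 30 min at room temperature before luminescence reading. Line: DT40 Tdp1-/- complemented with hTDP1; camptothecin omitted.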
IL-1B inflam inh – inhibitors of inflammasome signaling (IL-1 beta secretion); THP-1 LPS/ATP IL-1B secretion, AlphaLISA, 16 h; hits give low values; activity change, % at 57.5 µM; 360,000 tested, 4.7% active; AID 743279; in the data active = activity change below about -50%; inconclusive = mostly about -30% to -49%; note: % is set by controls: 0 for no effect and ±100 for the full control effect
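Secreted IL-1B measured by AlphaLISA bead assay after 16 h compound exposure of THP-1 cells; compounds (final up to 57.5 uM) added 1 h before LPS (250 ng/mL) and ATP (1.25 mM) stimulation; lower signal means less secretion.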
S-ASM inh – inhibitors of human secretory acid sphingomyelinase. placental ASM, HMU-PC fluorogenic substrate, 60 min. Potency, µM (highest dose often 57.5 µM), without a hit: at the top dose activity change, negative = inhibition, most hits filed as inhibitors. AID 504937. 340,000 tested, 0.006% active. P17405; note: potency is the fitted concentration of half-maximal effect
Target sequence (P17405 47-631 limits assumed): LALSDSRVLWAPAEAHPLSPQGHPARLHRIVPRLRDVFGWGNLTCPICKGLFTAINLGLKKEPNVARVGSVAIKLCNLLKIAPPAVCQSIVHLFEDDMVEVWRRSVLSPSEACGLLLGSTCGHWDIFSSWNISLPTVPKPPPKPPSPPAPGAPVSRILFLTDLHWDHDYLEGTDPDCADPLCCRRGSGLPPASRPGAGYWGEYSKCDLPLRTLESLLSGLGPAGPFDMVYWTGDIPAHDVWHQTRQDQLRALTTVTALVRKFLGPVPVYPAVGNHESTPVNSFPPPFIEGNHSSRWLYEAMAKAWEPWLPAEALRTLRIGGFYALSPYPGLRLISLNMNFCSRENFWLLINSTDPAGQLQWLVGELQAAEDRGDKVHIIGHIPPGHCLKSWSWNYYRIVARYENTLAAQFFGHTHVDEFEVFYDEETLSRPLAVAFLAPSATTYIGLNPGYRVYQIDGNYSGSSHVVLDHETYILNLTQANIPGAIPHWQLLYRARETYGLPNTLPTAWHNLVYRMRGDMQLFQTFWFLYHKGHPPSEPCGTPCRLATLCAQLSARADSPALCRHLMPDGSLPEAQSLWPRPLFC
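Fluorogenic HMU-PC substrate (9 uM final) is turned over by placental ASM in 60 min at 37 C after a 10 min compound preincubation. Reaction ended by alkaline stop (pH 10), with fluorescence read at 386/447 nm.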
TDP1 cell CPT – growth inhibition of DT40 Tdp1-/-;hTDP1 cells with camptothecin (screen for TDP1 inhibitors); chicken DT40 Tdp1-/-;hTDP1 cells + 20 nM CPT, ATP luminescence, 48 h; Potency, µM (doses to about 46.2 µM), for inactives: at the top dose activity change, negative = growth inhibition, hits mostly inhibitors; 420,000 tested, 12% active; AID 686979; note: potency is the fitted concentration of half-maximal effect; % is set by controls: 0 for no effect and ±100 for the full control effect; nearly all actives have a fitted effect of over 55% in size
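Chicken DT40 Tdp1-/- cells stably complemented with human TDP1 were seeded at 400 cells/well in medium containing 20 nM camptothecin, exposed to pin-transferred compounds, and grown at 37 °C for at least 48 hr. Viability was read as ATP luminescence.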
* = called active by the depositor. Only some compounds are listed: those with a hit (about 19% of all), similar ones and a draw of the others. Unless noted, calls come from the whole dose curve; as a rule, active = well fitted curve in the direction sought with a large enough effect; inconclusive = small, poorly fitted or top-dose-only effect, or another doubt; inactive = no such curve, though single readings can be large; an effect the other way counts as inactive or inconclusive.

Results for O=c1c2ccccc2nnn1COc1ccc(Cl)cc1Br ?
TGFb SMAD3 inh: 3%; HepG2 viability: -5%; TDP1 cell noCPT: -3%; IL-1B inflam inh: -13; S-ASM inh: 6%; TDP1 cell CPT: 18%

How did COc1ccc2c(c1OC)C(=O)OC2Nc1nc(-c2ccc([N+](=O)[O-])cc2)cs1 (configuration not stated) do in these assays?
TGFb SMAD3 inh: -8%; HepG2 viability: -43%; TDP1 cell noCPT: inconclusive; IL-1B inflam inh: -8; S-ASM inh: -4%; TDP1 cell CPT: 4%

Results for Cc1ccc(N=c2ssnc2Cl)cc1 ?
TGFb SMAD3 inh: inconclusive; HepG2 viability: -44%; TDP1 cell noCPT: 3.7µM*; IL-1B inflam inh: -17; S-ASM inh: -1%; TDP1 cell CPT: 5.8µM*

How did Cc1ccc(N2C(=O)CC(N(CCc3ccccc3)C(=S)Nc3ccc(N(C)C)cc3)C2=O)cc1 (configuration not stated) do in these assays?
TGFb SMAD3 inh: inconclusive; HepG2 viability: -34%; TDP1 cell noCPT: inconclusive; IL-1B inflam inh: inconclusive; S-ASM inh: -6%; TDP1 cell CPT: 18µM*

How did CCOCCOC(=O)C1=C(C)N(C)C(=O)NC1c1ccccc1Cl (configuration not stated) do in these assays?
TGFb SMAD3 inh: -4%; HepG2 viability: -9%; TDP1 cell noCPT: -23%; IL-1B inflam inh: 0; S-ASM inh: 2%; TDP1 cell CPT: -24%

Results for CCC1Sc2ccc(S(=O)(=O)Nc3cc(OC)cc(OC)c3)cc2NC1=O (configuration not stated) ?
TGFb SMAD3 inh: inconclusive; HepG2 viability: -58%; TDP1 cell noCPT: inconclusive; IL-1B inflam inh: 33; S-ASM inh: 15%; TDP1 cell CPT: 16µM*

What do the screens show for `COc1ccc(CNC(=O)CSc2ncc3c(n2)-c2cc(Cl)ccc2N(Cc2ccccc2)S3(=O)=O)cc1`?
TGFb SMAD3 inh: -4%; HepG2 viability: -4%; TDP1 cell noCPT: -17%; TDP1 cell CPT: 2%

How did O=Cc1ccc2noc(-c3ccc(Cl)cc3)c2c1 do in these assays?
TGFb SMAD3 inh: -1%; HepG2 viability: -4%; TDP1 cell noCPT: 16µM*; IL-1B inflam inh: -15; S-ASM inh: 66%; TDP1 cell CPT: inconclusive

How did COc1ccccc1NC(=O)CSc1ncc2c(n1)-c1cc(Cl)ccc1N(C)S2(=O)=O do in these assays?
TGFb SMAD3 inh: -1%; HepG2 viability: -19%; TDP1 cell noCPT: 10µM*; TDP1 cell CPT: 7.3µM*

Results for COc1cc2nc(SCC(=O)Nc3ccccc3C)n3nc(CCn4c(C)nc5ccccc54)nc3c2cc1OC ?
TGFb SMAD3 inh: -4%; HepG2 viability: -4%; TDP1 cell noCPT: 3.3µM*; TDP1 cell CPT: 2.9µM*

What do the screens show for `Cc1cc(Br)ccc1NC(=O)C1CCN(C(=O)c2ccco2)CC1`?
TGFb SMAD3 inh: -6%; HepG2 viability: 1%; TDP1 cell noCPT: inconclusive; IL-1B inflam inh: -11; S-ASM inh: -18%; TDP1 cell CPT: -1%

Results for O=C(NCCc1ccccc1)C(=O)N/N=C/c1ccc2c(c1)OCO2 ?
TGFb SMAD3 inh: 7%; HepG2 viability: -5%; TDP1 cell noCPT: 21µM*; IL-1B inflam inh: 0; S-ASM inh: 2%; TDP1 cell CPT: 23µM*

How did Cc1cc(C)c2c(c1)CC(C)(C)CC2=O do in these assays?
TGFb SMAD3 inh: -4%; HepG2 viability: -3%; TDP1 cell noCPT: 1%; IL-1B inflam inh: 19; S-ASM inh: -5%; TDP1 cell CPT: 25%

What do the screens show for `O=C(NCCN1CCOCC1)c1cc(-c2ccc(F)cc2)nc2ccccc12`?
TGFb SMAD3 inh: 12%; HepG2 viability: -2%; TDP1 cell noCPT: inconclusive; IL-1B inflam inh: -4; S-ASM inh: 2%; TDP1 cell CPT: 7%

How did CN(CC(=O)Nc1c(Cl)cccc1Cl)C(=O)c1cccc(-n2cccc2)c1 do in these assays?
TGFb SMAD3 inh: -23%; HepG2 viability: 2%; TDP1 cell noCPT: -17%; IL-1B inflam inh: -25; S-ASM inh: -3%; TDP1 cell CPT: 16µM*

Results for Cc1cc(/C=C2\SC(N)=NC2=O)c(C)n1-c1ccccc1 ?
TGFb SMAD3 inh: 0%; HepG2 viability: -6%; TDP1 cell noCPT: inconclusive; IL-1B inflam inh: -3; S-ASM inh: 35%; TDP1 cell CPT: inconclusive

Results for CCOc1ccccc1-c1noc(CCCC(=O)NC2CCCCC2)n1 ?
TGFb SMAD3 inh: -5%; HepG2 viability: 3%; TDP1 cell noCPT: -20%; IL-1B inflam inh: 34; S-ASM inh: 4%; TDP1 cell CPT: 0%

Results for Cc1cccc(C)c1NC(=O)CNC(=O)CCC(=O)N1CCOCC1 ?
TGFb SMAD3 inh: -26%; HepG2 viability: 6%; TDP1 cell noCPT: 2%; IL-1B inflam inh: -13; S-ASM inh: 3%; TDP1 cell CPT: -17%

What do the screens show for `CCN(CC)CCCn1c2c(c(SCC(=O)Nc3cc(C)cc(C)c3)nc1=O)CCC2`?
TGFb SMAD3 inh: -26%; HepG2 viability: -51%; TDP1 cell noCPT: inconclusive; IL-1B inflam inh: -57*; TDP1 cell CPT: -22%

What do the screens show for `Cc1ccc(SC(=O)c2c([N+](=O)[O-])c(C)nn2C)cc1`?
TGFb SMAD3 inh: -18%; HepG2 viability: 13%; TDP1 cell noCPT: 15µM*; IL-1B inflam inh: -65*; S-ASM inh: 0%; TDP1 cell CPT: 18µM*

Results for Cc1cc(C(=O)N/N=C/c2ccncc2)c2ccccc2n1 ?
TGFb SMAD3 inh: 3%; HepG2 viability: -13%; TDP1 cell noCPT: -3%; IL-1B inflam inh: 43; S-ASM inh: 8%; TDP1 cell CPT: -1%

How did COc1ccccc1-c1nc2c(c(SCc3ccc(F)cc3Cl)n1)Cc1c(CO)cnc(C)c1O2 do in these assays?
TGFb SMAD3 inh: 3%; HepG2 viability: -8%; TDP1 cell noCPT: -5%; TDP1 cell CPT: 1%

How did CCOc1ccc(NS(=O)(=O)c2cnc(Cl)c(Cl)c2)cc1 do in these assays?
TGFb SMAD3 inh: inconclusive; HepG2 viability: -12%; TDP1 cell noCPT: inconclusive; IL-1B inflam inh: -99*; S-ASM inh: -5%; TDP1 cell CPT: inconclusive

What do the screens show for `C[C@@]12C(=O)N(c3cccc(Cl)c3)C(=O)N1[C@@H]1c3ccccc3OC[C@@H]1[C@H]2c1ccccc1`?
TGFb SMAD3 inh: inconclusive; HepG2 viability: -19%; TDP1 cell noCPT: inconclusive; IL-1B inflam inh: 13; S-ASM inh: -9%; TDP1 cell CPT: inconclusive
